Bioassay records (PubChem)
The list is not random: actives were taken first. Their share in the collection is about 11%.
AMA1 RON2 block – inhibitors of Plasmodium falciparum AMA1-RON2 interaction. Potency, µM (doses to about 58.2 µM), without a hit: at the top dose activity change, negative = inhibition, hits mostly inhibitors. hit rate 0.2% among 360,000. AID 720542. AlphaScreen AMA1-biotinylated RON2 peptide binding;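 further: 0% = vehicle wells and -100% = peptide control; nearly all actives have a fitted effect of over 45% in size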
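AMA1 (3D7) with his tag at 25 nM final met compounds first, then biotinylated RON2 peptide at 25 nM; detection used donor plus acceptor beads, 10 µg/mL apiece, read by AlphaScreen after 30 min at room temperature.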
Sm TGR block – S. mansoni TGR enzyme inhibition; Q962Y6; purified TGR, DTNB reduction, TNB absorbance 405 nm; Potency, µM (top dose mostly 114 µM), inactives show at the highest dose activity change, negative = inhibition, actives largely listed as inhibitors; hit rate 3% among 360,000; further: on the % scale 0 is the no-effect control and ±100 the full control effect; nearly all actives have a fitted effect of over 60% in size
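Kinetic colorimetric format: TGR-catalysed, NADPH-driven DTNB reduction monitored via TNB absorbance. Enzyme dispensed at 20 nM; compound exposure 15 min at room temperature before reaction start.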
Pf growth 48h – inhibits P. falciparum growth in the first generation, 48 h | P. falciparum luciferase growth in erythrocytes, 48 h | Potency, µM (highest dose often 28.7 µM), without a hit: at the top dose activity change, negative = inhibition, hits mostly inhibitors | hit rate 5.9% among 310,000; further: on the % scale 0 is the no-effect control and ±100 the full control effect
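Firefly luciferase activity from engineered P. falciparum reports growth; inhibitors lower the luminescent signal. Cultures contained 2% hematocrit erythrocytes at 0.1% final parasitemia.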
NS1 inh – influenza NS1 inhibition | hit rate 0.4% among 270,000 | Potency, µM (highest dose often 46.1 µM), inactives show at the highest dose activity, positive = more growth | AID 2326; calls by dose curve; further: actives are rising curves; nearly all actives have a fitted effect of over 50% in size
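A cell-based growth assay was used: compounds that relieve NS1-induced slow growth of budding yeast raise OD600. Assay medium was yeast nitrogen base with ammonium sulphate and -URA supplement, pH 6.0, with 2% galactose.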
Pf growth 96h – P. falciparum growth inhibition at 96 hour, primary screen for plastid delayed-death inhibitors; P. falciparum luciferase reporter growth, 96 h; Potency, µM (titrated, usually from 28.7 µM), inactives show at the top dose activity change, negative = inhibition, most hits filed as inhibitors; hit rate 6.9% among 320,000; AID 504834; further: on the % scale 0 is the no-effect control and ±100 the full control effect
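Two parasite generations (96 h, 37 C, 5% CO2) of compound exposure in infected erythrocytes (0.05% parasitemia, 2% hematocrit). Luciferase-reporter P. falciparum; decreased luminescence indicates inhibited growth, aimed at apicoplast-acting delayed death.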
Starred values were filed as active, the others as inactive; i = inactive; u = inconclusive; x = no result given; [ ] = dose if it differs, or a comment. Unless noted, the call rests on the fitted dose curve; in most records, active means well fitted curve in the direction sought with a large enough effect; inconclusive means small, poorly fitted or top-dose-only effect, or another doubt; inactive means no such curve, though single readings can be large; an effect the other way counts as inactive or inconclusive. Potency means the concentration at half of the fitted maximal effect.

SMILES	AMA1 RON2 block	Sm TGR block	Pf growth 48h	NS1 inh	Pf growth 96h
COc1ccc(/C(C)=N/NC(=O)c2ccccc2N)cc1	6.4%	1.2%	u	x	3.7µM*
O=C(N=Nc1c(O)n(Cc2ccccc2)c2ccccc12)c1ccncc1	u	6.0%	11.7µM*	-1.4%	13.1µM*
CCOCCCNC(=S)N1CCC(NC(=O)c2ccco2)CC1	13.3%	0.7%[57.1 µM]	23.5%	-6.2%	-1.9%
COc1cc(/C=C/C(=O)OCC(=O)NC(=O)NC23CC4CC(CC(C4)C2)C3)ccc1OCC#N	-2.8%	-1.6%	14.7µM*	24.4%	u
Cn1cnc([N+](=O)[O-])c1Sc1ncnc2nc[nH]c12	9.0%	10µM*	u	3.1%	u
CN1CCN(c2nc(-c3ccccn3)nc3ccccc23)CC1	4.1%	-8.8%	x	3.9%	5.86µM*
O=C(CCCCl)NC1=NN(c2ccccc2)C(=O)C1	-7.9%	4.7%	8.2%	14.7%	26.3%
Cc1cc(C)c(OCC(=O)NCC(c2ccco2)N2CCCCC2)c(C)c1 (stereo not given)	-8.2%	-0.8%	13.1µM*	x	11.7µM*
Cc1cccc(N2CCN(CCCNC(=O)c3sc4ncccc4c3-n3cccc3)CC2C)c1 (stereo not given)	x	0.8%	x	x	x
CCCN1CCC(N(CCc2ccccc2)Cc2ccccc2)CC1	-5.9%	4.6%	u	7.9%	11.7µM*
O=C(COc1ccccc1)Nc1ccc(C(=O)OCc2cc(=O)n3nc(C4CC4)sc3n2)cc1	x	-3.6%	x	x	x
O=C(c1ccco1)N1CCN(c2ncnc3sc4c(c23)CCC4)CC1	15.0%	11.2µM*	u	-12.5%	146.0%
Cc1nn(-c2ccccc2)c2c1C(c1cccnc1)N1C=C(S(=O)(=O)N3CCCCC3)C=CC1=N2 (stereo not given)	-8.1%	0.0%	1.85µM*	15.6%	52.7%
[O-][n+]1cccc2cccc(O)c21	-0.5%	x	x	x	x
Cc1nn(CCCC(=O)Nc2ccccc2C(F)(F)F)c(=O)c2nn(-c3ccccc3)c(C)c12	x	-8.5%	x	x	x
CCCSc1nc2c([nH]c3ccccc32)c(=O)n1C	x	4.0%	x	x	x
Cc1noc2ncc(C(=O)c3cc(F)ccc3O)cc12	-6.1%	-15.8%	x	-5.6%	8.28µM*
Cc1ccc(-c2nc(CSCC(=O)N3CCOCC3)c(C)o2)cc1	8.6%	5.3%	u	-0.2%	i
Cc1ccc(CN2CCN(/N=C/c3ccccc3)CC2)cc1	-26.1%	0.0%	0.6%	-0.2%	2.0%
Cc1ccc(NC(=S)N(CCCN2CCOCC2)Cc2cccs2)c(C)c1	-18.4%	-22.5%	u	-5.2%	9.28µM*
O=c1c(-c2ccccc2)c[nH]n1-c1cccc([N+](=O)[O-])c1	-9.4%	8.8%	u	-3.7%	u
CC1(C(=O)Nc2cnc3ccccc3c2)CCN1CCOc1ccccc1 (stereo not given)	19.4%	x	x	x	x
Cc1cccc(C)c1NC(=S)N=Nc1c(O)n(C)c2ccc(S(=O)(=O)N3CCOCC3)cc12	50.8%	7.1%	u	5.5%	u
Cc1ccc(CN(C(=O)CNC(=O)c2cccs2)C(C(=O)NCC2CCCO2)c2ccccc2)cc1 (stereo not given)	14.4%	6.4%	u	-8.3%	u
O=C1C=C(N2CCCCC2)c2ccccc2C1=O	-7.5%	x	x	x	x
SMILES	AMA1 RON2 block	Sm TGR block	Pf growth 48h	NS1 inh	Pf growth 96h
C[n+]1cccc2cccc([O-])c21	u	50.1µM*	3.29µM*	2.9%	u
Cn1c(NC2CCCCC2)cc(=O)n(C)c1=O	1.3%	5.4%	u	-7.6%	10.4µM*
Cc1cc(C)c(S(=O)(=O)c2ccccc2C(=O)O)c(C)c1	3.3%	-21.0%	6.7%	3.1%	-5.0%
Cc1cc(NCCCn2ccnc2)n2nc(-c3ccc(Cl)cc3)cc2n1	-1.8%	x	2.62µM*	1.5%	20.0%
Cc1ccc(NC(=O)CNc2cccc(Br)c2)cc1S(=O)(=O)N1CCOCC1	-0.3%	x	x	x	x
Cc1cc(N(C)C)ccc1N=Nc1ccc(N)cc1	14.1µM*	x	x	x	x
